CHT PAM = human CHT allosteric activation; CHT-expressing cells, membrane potential dye, choline EC20; stronger effect = higher value; LV-AA mutant CHT in HEK293 cells; B-score at 10 µM; AID 488977; Q9GZV3; 0.49% of 310,000 active;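 active = initial fluorescence not abnormally high and integrated response B-score, plate-corrected, over 3 SD above library mean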
ANO1 block = blocks the mouse calcium-activated chloride channel TMEM16A. Q8BHY3. HEK293 TMEM16A/YFP iodide influx fluorescence, ionomycin. normalized B-score (activity score, 25-100; higher = stronger inhibition) at 10 µM. 1.2% of 310,000 active;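 active = ratio plate-corrected score three or more library SD toward inhibition, starting fluorescence score within five deviations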;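 also: score derived from kinetic fluorescence span divided by baseline fluorescence per well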
ANO1 activ = activates or potentiates the mouse TMEM16A chloride channel; B-score at 10 µM; HEK293 TMEM16A/YFP-H148Q/I152L, iodide quench fluorescence; stronger effect = lower value; Q8BHY3; 0.3% of 340,000 active;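 active = fluorescence-ratio B-score plate-corrected deviation score at least 3 library SD below zero, with starting fluorescence score within 5 deviations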;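 also: channel opened by trigger with iodide after compound preincubation; score built on the fluorescence ratio of max minus min over baseline; more negative score means more quench and so TMEM16A activation or potentiation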
CHT inh = human CHT choline transport inhibition; 0.86% of 310,000 active; B-score at 10 µM; CHT-expressing cells, membrane potential dye, choline response; stronger effect = lower value;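 active = B-score over 3 SD under the library average, and starting fluorescence ratio not unusually high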;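 also: choline stimulus applied at its EC90 after an EC20 pre-addition; B-score computed on integrated fluorescence ratio after choline addition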
Numbers stand for hits. Sampled rows, rich in hits. Any-hit rate of the full collection: about 2.4%.

Screening CCCc1ccc(Oc2cn[nH]c2-c2ccc(O)c(C)c2O)cc1 returned CHT PAM inactive, ANO1 block 100, ANO1 activ inactive and CHT inh inactive.
CN1Cc2cc(C(=O)c3cc(Cl)cc(CSc4ncccn4)c3O)cnc2NC1=O was read as CHT PAM 7, ANO1 block inactive and CHT inh inactive.
N#Cc1cc2[nH]c3ccccc3c2[n+](-c2ccc([N+](=O)[O-])cc2)c1N was read as CHT PAM 8.8, ANO1 block inactive, ANO1 activ inactive and CHT inh inactive.
`CC(C)C(c1nnnn1Cc1ccccc1)N(Cc1ccco1)Cc1cccs1` (stereo not given) gave CHT PAM inactive, ANO1 block inactive, ANO1 activ -14 and CHT inh inactive.
For COc1ccccc1NC(=S)Nc1ccc2cn[nH]c2c1 the results were CHT PAM inactive, ANO1 block inactive, ANO1 activ inactive and CHT inh inactive.
For CC[C@H](C)[C@@H](C(=O)NCCCCCCCCCCC(=O)N1CCN(C(=O)OC(C)(C)C)CC1)n1cc(CCCCCNC(=O)OC(C)(C)C)nn1 the results were CHT PAM inactive, ANO1 block 25, ANO1 activ inactive and CHT inh inactive.
Screening COc1ccc(OC)c(NC(=O)c2oc3c(c2C)C(O)CC(C)(C)C3)c1 (stereo not given) returned CHT PAM inactive, ANO1 block inactive, ANO1 activ inactive and CHT inh inactive.
For CCN(c1ccccc1C)S(=O)(=O)c1cc2c3c(c1)CCN3C(=O)CC2 the results were CHT PAM inactive, ANO1 block inactive, ANO1 activ inactive and CHT inh inactive.
`O=C(NNC1=C(C(=O)C(F)(F)F)CCC1)c1ccccc1Cl` gave CHT PAM inactive, ANO1 block inactive, ANO1 activ -19 and CHT inh inactive.
For Cc1ccsc1C(=O)N/N=C/c1ccc2c(c1)OCO2 the results were CHT PAM inactive, ANO1 block inactive, ANO1 activ inactive and CHT inh inactive.
`CCOC(=O)C1=C(N)Oc2cc(O)ccc2C1c1cccc(Cl)c1` (stereo not given) gave CHT PAM inactive, ANO1 block inactive, ANO1 activ inactive and CHT inh inactive.
Screening N#CC1=C(SCC(=O)Nc2cccc3cccnc23)NC(=O)C(C#N)C12CCCCC2 (stereo not given) returned CHT PAM inactive, ANO1 block 100, ANO1 activ inactive and CHT inh inactive.
COc1ccccc1-c1nc2n(n1)C(c1ccc(Cl)cc1)C(C(N)=O)=C(C)N2 (stereo not given) was read as CHT PAM inactive, ANO1 block inactive, ANO1 activ inactive and CHT inh inactive.
Oc1ccc(NCc2cccc(OCc3ccc(F)cc3)c2)cc1 was read as CHT PAM inactive, ANO1 block 25, ANO1 activ inactive and CHT inh inactive.
C=C(C)Cn1c(C)cc(C)c(S(=O)(=O)c2cccc(C)c2)c1=O was read as CHT PAM inactive, ANO1 block 100, ANO1 activ inactive and CHT inh inactive.
`CCC1=NN2C(=N)/C(=C/c3ccc(OS(=O)(=O)c4ccccc4)cc3)C(=O)N=C2S1` gave CHT PAM inactive, ANO1 block inactive, ANO1 activ inactive and CHT inh inactive.
Screening CCOc1ccc(NC(=O)c2ccccc2NS(=O)(=O)c2ccc(F)cc2)c([N+](=O)[O-])c1 returned CHT PAM inactive, ANO1 block 25, ANO1 activ inactive and CHT inh inactive.
O=C(C1=C[C@H](C2CC2)C[C@H](OCc2ccc(CO)cc2)O1)N1CCN(Cc2ccc3c(c2)OCO3)CC1 was read as CHT PAM inactive, ANO1 block inactive, ANO1 activ inactive and CHT inh -5.3.
S=c1[nH]cc(-c2ccc(Cl)cc2)n1Cc1ccccc1 was read as CHT PAM inactive, ANO1 block inactive, ANO1 activ inactive and CHT inh inactive.
`O=C(OCn1ncc(Br)c(Br)c1=O)c1ccc(F)cc1` gave CHT PAM inactive, ANO1 block inactive, ANO1 activ inactive and CHT inh -6.52.
Cc1[nH]n(-c2ccccc2)c(=O)c1N=Nc1ccc2c(c1)OCCO2 was read as CHT PAM inactive, ANO1 block inactive, ANO1 activ inactive and CHT inh inactive.
Screening N#C/C(=C(/O)COc1ccc(Cl)cc1)c1nc2ccccc2s1 returned CHT PAM inactive, ANO1 block 100, ANO1 activ inactive and CHT inh inactive.
`O=[N+]([O-])c1cc(C(F)(F)F)cc([N+](=O)[O-])c1NCCNC(=S)Nc1ccc(Cl)c(Cl)c1` gave CHT PAM inactive, ANO1 block 100, ANO1 activ inactive and CHT inh inactive.
Cc1cc(C)c(NC(=S)NCCO)c(C)c1 was read as CHT PAM inactive, ANO1 block inactive, ANO1 activ inactive and CHT inh inactive.

Screening results from PubChem.
